The list is not random: actives were taken first. Their share in the collection is about 4.3%.
GRIN3A LBD mod: NR3A (human) ligand-binding domain modulation. 2.5% of 340,000 active. NR3A LBD differential scanning fluorimetry, Tm shift; 0% = protein alone, 100% = glycine-bound protein. AID 1259313. Tm shift relative to glycine control, % at 25 µM;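 active means melting temperature shift of at least 10% of the positive control shift, at one fixed dose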
sPLA2-III inh: Inhibits HGIII-sPLA2 liposome hydrolysis, primary screen; QFRET BODIPY PC-A2 liposome hydrolysis, fluorescence; inhibition, % at 12.2 µM; 0.56% of 370,000 active; AID 743126;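 active means inhibition above mean plus 3 SD of compounds lying within the high and low control bounds, cut at about 19% in these data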;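 further: 0% = median of test compound wells and 100% = no enzyme DMSO wells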
FAS TE block: blocks the thioesterase domain of human fatty acid synthase | P49327 | recombinant FAS-TE, OMFH fluorogenic substrate, fluorescence endpoint | inhibition, % at 15 µM | 0.67% of 360,000 active | AID 602261;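 active means compounds whose normalised, plate-corrected inhibition of enzyme fluorescence in the single-dose primary screen is 50% or more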;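 further: 0% = DMSO with enzyme and 100% = substrate without enzyme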
ADAM17 inh: ADAM17 inhibition, QFRET primary screen; P78536; recombinant ADAM17, EDANS/DABCYL FRET peptide cleavage; inhibition, % at 6.95 µM; 0.83% of 370,000 active; AID 720648;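 active means inhibition above the mean of compounds lying between control limits plus 3 SD, set per campaign, cut at about 8.5% in these data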;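 further: 0% = DMSO-only wells as the low control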
ADAM10 inh: inhibitors of human ADAM10; AID 720582; 0.62% of 370,000 active; recombinant ADAM10, EDANS/DABCYL FRET peptide cleavage, 3 h; inhibition, % at 7 µM; O14672;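 active means inhibition above a per-campaign cutoff equal to the mean of compounds falling between control-based bounds plus 3 SD, cut at about 20% in these data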;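 further: 0% = DMSO wells while the 100% control is not disclosed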
sPLA2 confirm: human GIII-sPLA2 inhibition, confirmation; 34% of 2,000 active; shares compounds with sPLA2-III inh; recombinant hGIII-sPLA2, BODIPY PC-A2 QFRET fluorescence; inhibition, % at 12.2 µM; AID 743280;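 active means mean inhibition across triplicates above the hit cutoff set in the earlier primary screen, cut at about 19% in these data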;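 further: 0% = enzyme with DMSO and 100% = DMSO wells lacking enzyme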
BODIPY interf: counter-screen for HGIII-sPLA2 inhibitors: 535nm fluorescence interference; BODIPY FL product fluorescence interference, QFRET; shares compounds with sPLA2-III inh; inhibition, % at 12.2 µM; 8.5% of 2,000 active;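 active means average inhibition above the solvent-only control mean plus 3 SD, cut at about 6% in these data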;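 further: 0% = DMSO with substrate plus product and 100% = DMSO with substrate alone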
535nm interf DR: interferes with 535nm fluorescence in dose response counter-screen | shares compounds with sPLA2-III inh | BODIPY FL product fluorescence interference, cell-free | IC50, µM | 240 tested, under 10 active | AID 743455;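 active means IC50 at or below 10 µM; inactive means IC50 above 10 µM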
The depositor's hits bear a star; i = inactive; . = not tested or not shown.

SMILES | GRIN3A LBD mod | sPLA2-III inh | FAS TE block | ADAM17 inh | ADAM10 inh | sPLA2 confirm | BODIPY interf | others
COC(=O)c1c(Sc2ccccc2)c2ccccc2n1C | 0 | 20* | 9 | 0 | 1 | 1 | -4
O=C(N/C(=C/C=C/c1ccccc1)C(=O)N1CCOCC1)c1ccccc1Cl | 0 | -3 | -1 | -1 | -4 | . | .
Cc1cc(NC(=O)c2ccc(NS(=O)(=O)c3ccccc3)cc2)no1 | . | -17 | . | 1 | 2 | . | .
CC(C)C(=O)N1CC[C@H]2[C@H](CCCN2Cc2ccc(F)cc2)C1 | . | 22* | . | -3 | 1 | -4 | -9
Cc1ccc2nc(-c3ccc(NC(=O)CSc4nnc(-c5cc(-c6ccc(F)cc6)n[nH]5)n4N)cc3)sc2c1 | . | 2 | . | -53 | -150 | . | .
Cc1ccc([N+](=O)[O-])cc1NC(=O)Cc1ccc(F)cc1 | -1 | 2 | 44 | -3 | 2 | . | .
COC(=O)c1cnn(-c2ccc(Cl)cc2)c1/C=N/NC(N)=S | 0 | 25* | 2 | -1 | 2 | 7 | -4
COC(=O)[C@]12C[C@H](CC(=O)NCc3cccs3)C(=O)N(Cc3ccc4c(c3)OCO4)C1=C[C@H](C(C)C)O[C@@H]2C1CC1 | . | -6 | . | 3 | 7 | . | .
CC(C)CN1C(=O)C[C@@]2(C(=O)N(C)c3ccc(NC(=O)C(C)(C)C)cc32)C1c1ccccc1 (some centres not stated) | . | 6 | . | -4 | -3 | . | .
CCN(CC)S(=O)(=O)c1ccc(OC)c(NC(=O)C(C)Oc2ccc3c(C)cc(=O)oc3c2)c1 (configuration not stated) | 1 | -8 | 17 | -14 | -45 | . | .
N#Cc1ccc(S(=O)(=O)N2CCCc3nc(-c4ccc(F)cc4)ccc32)cc1 | . | -1 | . | -4 | -6 | . | .
O=C(CN1C(=O)c2ccccc2S1(=O)=O)N1CCCCC1 | -6 | 1 | -4 | 3 | 4 | . | .
O=C(NCc1ccco1)c1cc(-c2ccccc2)nc2ccccc12 | 0 | -11 | 3 | -1 | -4 | . | .
CC(C)CCC(CCNCc1ccccn1)c1ccc2c(c1)OCO2 (configuration not stated) | 0 | 23* | 0 | -1 | -10 | -25 | -26
CCn1c(-c2c[nH]c3ccccc23)n[nH]c1=S | -1 | 24* | -10 | -3 | -10 | 15 | 0
CCCC(=O)NC(c1ccc(OC)cc1)c1ccc2cccnc2c1O (configuration not stated) | -9 | 24* | 3 | 4 | 13 | 15 | -9
O=C(Nc1cccnc1N1CCOCC1)c1cccs1 | -2 | 22* | -2 | -3 | 2 | 0 | -5
O=C(CSC(=S)N1CCCCC1)Nc1ncc2c(n1)CCCC2=O | 3 | 22* | -1 | -7 | -5 | 2 | -7
CC(C)(C)C(=O)NC(=S)Nc1ccc(F)cc1 | 2 | 23* | -8 | 0 | 1 | 11 | -4
COC(=O)[C@]12C[C@H](CC(=O)NCC34CC5CC(CC(C5)C3)C4)C(=O)N(CCC3=CCCCC3)C1=C[C@H](COCc1ccccc1)O[C@@H]2C | . | -1 | . | -2 | 3 | . | .
O=C(COC(=O)c1ccccc1[N+](=O)[O-])NC(=O)c1ccccc1 | 0 | 21* | 14 | -5 | -12 | 0 | -6
COC(=O)c1cc(CSC(=N)N)ccc1OCCC(C)C | 1 | 21* | -44 | 0 | 8 | 29* | -13
Cc1cc(=O)[nH]c(SCC(=O)N2CCCC2)n1 | 0 | 20* | -4 | 3 | -18 | 0 | -7
N#C/C(=C\c1ccc2c(c1)OCCO2)C(=O)NC1CCCCC1 | 0 | 24* | 6 | -8 | -3 | 1 | -11
CN(C)CCCNC(=O)C[C@@H]1CC[C@@H]2[C@H](COc3ccc(NC(=O)c4cccc(F)c4)cc3C(=O)N2C)O1 | . | 0 | . | -2 | -3 | . | .
SMILES | GRIN3A LBD mod | sPLA2-III inh | FAS TE block | ADAM17 inh | ADAM10 inh | sPLA2 confirm | BODIPY interf | others
Cc1ccc(S(=O)(=O)N(C)CC(=O)NC2CC(C)(C)NC(C)(C)C2)cc1 | -1 | 2 | -13 | -3 | -1 | . | .
COc1c(O)c(O)c2oc(-c3ccccc3)cc(=O)c2c1OC | 1 | 32* | -14 | -3 | 2 | 13 | -11
NS(=O)(=O)c1cccc(NC(=O)c2cccs2)c1 | 0 | 21* | -4 | -5 | -10 | 3 | -4
CNC(=S)NNC(=O)COc1ccc(C)c(C)c1 | 0 | 28* | -7 | -2 | 1 | 26* | -1
CCCC(=O)NC(c1ccccc1)c1ccc2cccnc2c1O (configuration not stated) | 2 | 29* | 6 | 5 | -2 | 17 | -11
Cc1cnc(NC(=O)CSc2nnc(C)n2N)s1 | -8 | 22* | -10 | -5 | -12 | -1 | -5
COC(=O)c1ccccc1NC(=O)c1c(O)c2c([nH]c1=O)CCCC2 | 1 | 6 | -11 | -2 | -5 | . | .
C=CCN1C(=O)/C(=C\c2ccco2)C(C(=O)OC)=C1C | -11 | 21* | -2 | -4 | -6 | 7 | -8
c1ccc2[nH]c(SCc3cn4cccnc4n3)nc2c1 | 2 | 23* | -12 | -30 | -73 | -4 | -7
Cc1cc(=O)[nH]c2cc(O)ccc12 | -1 | -1 | -5 | i | i | . | .
C/C(=N/NS(=O)(=O)c1ccc(C)cc1)c1ccc(NC(=O)C(F)(F)F)cc1 | -7 | 22* | 9 | 1 | 6 | 3 | 0
NS(=O)(=O)c1ccc(Nc2nc(-c3ccc(O)cc3)cs2)cc1 | 3 | -26 | 15 | -4 | -5 | . | .
CC(Nc1nc(-c2ccccc2F)nc2ccccc12)c1ccccc1 (configuration not stated) | 3 | -22 | 19 | 2 | 17 | . | .
Oc1ccc(C[C@H]2CN([C@@H](Cc3ccc(O)cc3)CN3CCC[C@@H]3CN3C(=S)NC[C@@H]3Cc3ccccc3)C(=S)N2CC2CCCCCC2)cc1 | . | -2 | -59 | 5 | 1 | . | .
CCCN1C[C@H](CSC)C[C@@H]2c3cccc4[nH]cc(c34)C[C@H]21 | -2 | -33 | -5 | -10 | -24 | . | .
CCOC(=O)c1ccc(NC(=S)Nc2cccc(N)n2)cc1 | -3 | 22* | 7 | -6 | 2 | 22* | -5
O=C(Nc1ccncc1)Nc1cccc(Cl)c1Cl | -2 | -14 | 5 | -3 | 3 | . | .
CCn1nc(C(=O)OCC(=O)c2ccc(F)cc2)c2ccccc2c1=O | -1 | 0 | -5 | -4 | -4 | . | .
Cc1ccc(O)c(/C=N/NC(=O)CN2CCCC2)c1 | -2 | 3 | -1 | -27 | -66 | . | .
CN1C2=N[C@H](c3ccccc3)CC(=O)N2/C(=C\c2ccccc2)C1Cc1ccccc1 (some centres not stated) | . | 0 | . | -4 | -4 | . | .
C#CCOCCOCCOCCNc1nc(N2CCOCC2)nc(N2CCN(C(=O)CCCCCCCCCCNC(=O)[C@@H]([C@H](C)CC)n3cc(CCCCCN)nn3)CC2)n1 | 2 | -22 | -8 | -4 | 3 | . | .
C/C(CC(=O)Nc1ccc(Cl)c(C(F)(F)F)c1)=N\NC(=O)c1cccc(O)c1 | -3 | -26 | -2 | -1 | -1 | . | .
